Results from ChEMBL document CHEMBL3988442, “University of Dundee, Small-Polar-MMV Screening Library” (2021).
For some of these results: Entries with a potency or affinity are not part of this list.

Experiments:
Set-up in all cases: scale not given: direction of the effect not stated beside the values
[1] = biological target: Protein translocase subunit SecA (Escherichia coli (strain K12)) (UniProt P10408); experiment: Assay to Identify E. coli SecA ATPase Inhibitors; format: functional; conditions: 30 µM
[2] = biological target: T1, Ubiquitin-activating enzyme e1, putative (Leishmania donovani (strain BPK282A1)) (UniProt E9BSI1); experiment: Leishmania donovani Ubiquitin Activating Enzyme (LdE1); format: functional; conditions: 30 µM
T1 sequence (whole entry): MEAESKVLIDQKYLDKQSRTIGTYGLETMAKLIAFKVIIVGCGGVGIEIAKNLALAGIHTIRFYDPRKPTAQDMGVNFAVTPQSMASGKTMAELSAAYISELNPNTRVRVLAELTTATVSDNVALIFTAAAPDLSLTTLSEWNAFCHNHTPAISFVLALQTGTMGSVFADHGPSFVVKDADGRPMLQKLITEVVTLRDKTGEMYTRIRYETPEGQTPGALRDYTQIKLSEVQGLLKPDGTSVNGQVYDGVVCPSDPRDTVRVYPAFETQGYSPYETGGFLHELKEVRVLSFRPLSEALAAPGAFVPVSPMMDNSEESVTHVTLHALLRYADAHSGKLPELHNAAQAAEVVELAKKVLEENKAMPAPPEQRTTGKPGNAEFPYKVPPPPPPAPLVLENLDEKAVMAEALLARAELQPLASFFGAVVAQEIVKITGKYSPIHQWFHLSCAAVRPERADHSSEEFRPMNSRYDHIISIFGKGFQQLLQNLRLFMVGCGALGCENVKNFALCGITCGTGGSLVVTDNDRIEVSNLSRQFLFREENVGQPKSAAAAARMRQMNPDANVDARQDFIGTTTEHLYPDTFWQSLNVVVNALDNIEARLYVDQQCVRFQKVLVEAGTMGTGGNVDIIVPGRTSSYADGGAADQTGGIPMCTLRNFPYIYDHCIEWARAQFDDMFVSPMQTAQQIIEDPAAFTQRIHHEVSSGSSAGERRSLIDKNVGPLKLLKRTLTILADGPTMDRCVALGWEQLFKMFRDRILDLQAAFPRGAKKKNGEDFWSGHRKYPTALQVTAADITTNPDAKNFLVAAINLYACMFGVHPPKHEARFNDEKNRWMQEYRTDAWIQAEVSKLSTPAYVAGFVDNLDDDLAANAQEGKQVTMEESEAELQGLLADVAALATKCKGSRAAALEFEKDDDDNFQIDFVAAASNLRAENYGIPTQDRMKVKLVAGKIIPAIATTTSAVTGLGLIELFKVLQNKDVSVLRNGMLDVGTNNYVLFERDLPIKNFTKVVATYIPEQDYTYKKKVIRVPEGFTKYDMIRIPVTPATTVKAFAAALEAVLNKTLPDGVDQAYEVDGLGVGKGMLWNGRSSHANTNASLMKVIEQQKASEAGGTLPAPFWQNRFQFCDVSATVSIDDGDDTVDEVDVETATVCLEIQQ

[3] = biological target: AMP-activated protein kinase, AMPK (Homo sapiens) (UniProt P54646+O43741+P54619+Q9UGJ0+Q9Y478+Q13131+Q9UGI9); experiment: AMP-dependent Kinase enzyme assay. An in vitro enzyme assay that detects ADP turnover that is directly proportional to AMPK activity. This uses naive AMPK that is activated during the assay with MK-8722; format: functional; conditions: 30 µM
[4] = biological target: Sialic acid-binding Ig-like lectin 9 (Homo sapiens) (UniProt Q9Y336); experiment: Hs-Siglec9 ALPHAscreen SOP 20170721; conditions: 10 µM
Trypanosoma cruzi = experiment: Trypanosoma cruzi phosphomannomutase and mannose-1-phosphate guanylyltransferase assay; format: functional; conditions: 10 µM
[5] = biological target: T2, Arginase-2, mitochondrial (Homo sapiens) (UniProt P78540); experiment: in vitro enzyme assay to detect the production of urea directly proportional to the activity of Arginase II; format: functional; conditions: 33.3 µM; note: in the data most compounds retested in dose-response had high values
T2 sequence (whole entry): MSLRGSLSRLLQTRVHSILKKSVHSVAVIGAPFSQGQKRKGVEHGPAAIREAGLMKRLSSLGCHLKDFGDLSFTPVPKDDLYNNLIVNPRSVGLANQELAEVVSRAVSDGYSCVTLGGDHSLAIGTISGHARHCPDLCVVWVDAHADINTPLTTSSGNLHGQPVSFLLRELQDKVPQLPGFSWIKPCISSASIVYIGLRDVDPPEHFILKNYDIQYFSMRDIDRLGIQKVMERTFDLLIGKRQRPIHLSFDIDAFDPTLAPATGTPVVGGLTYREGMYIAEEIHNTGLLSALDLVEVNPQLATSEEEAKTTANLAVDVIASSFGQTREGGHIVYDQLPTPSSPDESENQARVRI

[6] = biological target: T3, Proteasome subunit beta (Trypanosoma cruzi) (UniProt O96673); experiment: Trypanosoma cruzi proteasome chymotrypsin-like activity (TcProtChymo) assay.; note: in the data most compounds retested in dose-response had high values; format: functional; conditions: 9.37 µM
T3 sequence (whole entry): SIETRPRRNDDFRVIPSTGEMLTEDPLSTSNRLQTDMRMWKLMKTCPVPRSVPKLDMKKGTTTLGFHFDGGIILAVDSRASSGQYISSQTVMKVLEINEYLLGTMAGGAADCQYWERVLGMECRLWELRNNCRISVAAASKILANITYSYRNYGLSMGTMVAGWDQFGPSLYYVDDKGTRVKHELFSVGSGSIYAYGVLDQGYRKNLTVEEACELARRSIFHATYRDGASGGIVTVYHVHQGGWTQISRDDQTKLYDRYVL

Homo sapiens = organism: Homo sapiens; experiment: To identify inhibition of the IFN signalling (Jak-Stat) pathway via expression of an eGFP reporter gene under the control of an IFN-stimulated response element (ISRE) containing MxA promoter.; format: functional; conditions: 30 µM
[7] = biological target: T4, Tyrosyl-tRNA synthetase, putative (Trypanosoma cruzi (strain CL Brener)) (UniProt Q4DSP6); experiment: Trypanosoma cruzi tyrosyl tRNA synthetase (TcYRS) _High Tyrosine SOP; format: functional; conditions: 30 µM; note: in the data most compounds retested in dose-response had high values
T4 sequence (whole entry): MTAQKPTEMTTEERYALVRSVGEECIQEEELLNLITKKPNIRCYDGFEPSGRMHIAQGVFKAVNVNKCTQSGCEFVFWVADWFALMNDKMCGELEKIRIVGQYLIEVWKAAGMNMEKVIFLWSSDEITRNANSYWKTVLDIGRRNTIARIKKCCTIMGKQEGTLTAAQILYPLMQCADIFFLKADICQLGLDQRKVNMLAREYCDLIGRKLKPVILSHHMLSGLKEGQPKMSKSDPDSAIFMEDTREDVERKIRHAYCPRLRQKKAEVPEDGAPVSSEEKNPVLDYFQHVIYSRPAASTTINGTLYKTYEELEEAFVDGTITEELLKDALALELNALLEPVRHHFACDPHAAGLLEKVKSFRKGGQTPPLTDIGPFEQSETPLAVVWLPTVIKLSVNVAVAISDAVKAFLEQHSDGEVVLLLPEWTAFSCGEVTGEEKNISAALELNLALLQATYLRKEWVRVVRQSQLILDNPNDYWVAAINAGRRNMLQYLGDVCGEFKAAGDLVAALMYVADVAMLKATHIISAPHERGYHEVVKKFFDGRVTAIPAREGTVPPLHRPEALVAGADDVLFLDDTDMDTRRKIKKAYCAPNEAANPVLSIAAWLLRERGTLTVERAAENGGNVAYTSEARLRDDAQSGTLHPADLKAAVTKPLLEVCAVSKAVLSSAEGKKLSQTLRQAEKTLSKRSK

[8] = biological target: T4, Tyrosyl-tRNA synthetase, putative (Trypanosoma cruzi (strain CL Brener)); experiment: Trypanosoma cruzi tyrosyl tRNA synthetase (TcYRS) SOP; format: functional; conditions: 30 µM
[9] = biological target: Chromo domain-containing protein 1 (Saccharomyces cerevisiae (strain ATCC 204508 / S288c) (Baker's yeast)) (UniProt P32657); experiment: ScCHD-1 Enzyme Inhibition Assay; format: functional; conditions: 30 µM; note: in the data most compounds retested in dose-response had high values
Sequence of Chromo domain-containing protein 1 (Saccharomyces cerevisiae (strain ATCC 204508 / S288c) (Baker's yeast)) (P32657 whole entry, the tested form may be a part): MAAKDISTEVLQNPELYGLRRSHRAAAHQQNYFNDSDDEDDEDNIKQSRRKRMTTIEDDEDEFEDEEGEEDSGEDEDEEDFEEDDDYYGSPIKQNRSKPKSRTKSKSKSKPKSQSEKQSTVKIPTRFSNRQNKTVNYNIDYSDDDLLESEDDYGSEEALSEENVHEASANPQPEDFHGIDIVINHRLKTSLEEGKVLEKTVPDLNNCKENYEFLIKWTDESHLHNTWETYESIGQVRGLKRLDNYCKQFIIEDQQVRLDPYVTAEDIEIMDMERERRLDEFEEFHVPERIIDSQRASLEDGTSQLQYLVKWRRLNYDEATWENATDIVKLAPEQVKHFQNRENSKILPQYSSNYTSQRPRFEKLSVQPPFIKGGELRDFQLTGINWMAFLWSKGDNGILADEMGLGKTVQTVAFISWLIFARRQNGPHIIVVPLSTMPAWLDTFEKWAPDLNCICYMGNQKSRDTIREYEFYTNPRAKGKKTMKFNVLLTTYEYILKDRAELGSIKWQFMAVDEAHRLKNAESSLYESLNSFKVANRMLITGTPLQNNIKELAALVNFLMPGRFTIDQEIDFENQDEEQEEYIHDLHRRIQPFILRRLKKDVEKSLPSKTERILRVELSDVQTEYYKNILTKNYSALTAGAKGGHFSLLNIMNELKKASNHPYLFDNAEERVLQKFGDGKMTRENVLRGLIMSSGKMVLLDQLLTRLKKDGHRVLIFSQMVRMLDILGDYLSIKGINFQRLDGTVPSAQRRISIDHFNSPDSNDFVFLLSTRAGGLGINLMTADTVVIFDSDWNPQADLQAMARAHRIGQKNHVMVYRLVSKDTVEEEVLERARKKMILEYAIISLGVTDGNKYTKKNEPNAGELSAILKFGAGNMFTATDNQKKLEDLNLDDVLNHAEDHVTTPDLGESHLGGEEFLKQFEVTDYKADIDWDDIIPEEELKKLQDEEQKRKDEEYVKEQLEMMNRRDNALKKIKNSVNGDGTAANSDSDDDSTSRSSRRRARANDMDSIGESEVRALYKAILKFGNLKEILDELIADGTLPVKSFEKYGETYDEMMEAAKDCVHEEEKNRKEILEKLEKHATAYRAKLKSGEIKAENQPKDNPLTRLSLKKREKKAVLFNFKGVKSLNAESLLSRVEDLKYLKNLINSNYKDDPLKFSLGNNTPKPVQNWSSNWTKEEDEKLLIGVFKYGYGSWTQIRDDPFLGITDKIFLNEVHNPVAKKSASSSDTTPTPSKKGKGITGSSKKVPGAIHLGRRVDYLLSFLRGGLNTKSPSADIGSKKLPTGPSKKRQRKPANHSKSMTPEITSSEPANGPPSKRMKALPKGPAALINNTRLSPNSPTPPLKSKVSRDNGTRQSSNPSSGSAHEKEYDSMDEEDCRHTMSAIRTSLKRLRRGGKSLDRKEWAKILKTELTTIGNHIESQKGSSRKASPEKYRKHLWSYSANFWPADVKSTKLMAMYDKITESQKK

Sequence of Sialic acid-binding Ig-like lectin 9 (Homo sapiens) (Q9Y336 whole entry): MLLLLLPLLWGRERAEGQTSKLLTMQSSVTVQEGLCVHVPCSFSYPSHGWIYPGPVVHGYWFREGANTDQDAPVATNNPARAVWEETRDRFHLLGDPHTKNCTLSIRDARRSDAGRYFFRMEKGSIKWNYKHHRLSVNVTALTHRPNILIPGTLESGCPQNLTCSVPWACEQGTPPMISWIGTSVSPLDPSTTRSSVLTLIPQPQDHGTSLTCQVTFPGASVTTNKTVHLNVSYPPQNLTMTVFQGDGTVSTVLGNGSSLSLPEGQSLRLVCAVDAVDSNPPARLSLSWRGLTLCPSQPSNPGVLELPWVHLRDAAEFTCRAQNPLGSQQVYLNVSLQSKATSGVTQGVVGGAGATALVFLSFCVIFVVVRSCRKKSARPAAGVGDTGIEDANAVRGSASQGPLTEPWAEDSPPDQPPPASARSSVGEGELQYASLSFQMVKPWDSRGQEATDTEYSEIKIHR
Sequence of Protein translocase subunit SecA (Escherichia coli (strain K12)) (P10408 whole entry): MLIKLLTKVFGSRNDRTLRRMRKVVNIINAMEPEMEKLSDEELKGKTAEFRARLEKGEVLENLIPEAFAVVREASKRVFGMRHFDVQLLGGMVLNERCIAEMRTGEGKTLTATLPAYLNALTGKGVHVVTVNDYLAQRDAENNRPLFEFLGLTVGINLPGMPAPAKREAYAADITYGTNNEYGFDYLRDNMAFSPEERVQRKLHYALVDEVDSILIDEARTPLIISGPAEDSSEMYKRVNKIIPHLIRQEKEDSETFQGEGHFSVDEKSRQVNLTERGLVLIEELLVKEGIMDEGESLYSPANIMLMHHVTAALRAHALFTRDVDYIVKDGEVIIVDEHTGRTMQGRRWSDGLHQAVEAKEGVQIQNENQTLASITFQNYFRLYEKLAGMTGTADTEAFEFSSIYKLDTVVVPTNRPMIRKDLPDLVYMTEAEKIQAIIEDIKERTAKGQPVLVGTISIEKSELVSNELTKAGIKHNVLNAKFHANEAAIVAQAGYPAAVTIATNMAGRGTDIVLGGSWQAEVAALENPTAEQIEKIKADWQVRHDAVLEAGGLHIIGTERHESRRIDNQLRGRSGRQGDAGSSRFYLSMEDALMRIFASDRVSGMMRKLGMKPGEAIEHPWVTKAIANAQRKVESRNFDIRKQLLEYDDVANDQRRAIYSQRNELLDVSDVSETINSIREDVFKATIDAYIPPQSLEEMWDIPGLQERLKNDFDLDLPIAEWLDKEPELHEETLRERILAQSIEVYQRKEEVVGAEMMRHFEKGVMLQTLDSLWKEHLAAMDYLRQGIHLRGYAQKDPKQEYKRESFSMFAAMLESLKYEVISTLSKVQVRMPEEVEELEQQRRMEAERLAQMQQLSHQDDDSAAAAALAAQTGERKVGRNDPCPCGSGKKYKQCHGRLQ

Row | Structure (SMILES) | Percent Effect [1] [%] | Percent Effect [2] [%] | Percent Effect [3] [%] | Percent Effect [4] [%] | Percent Effect (Trypanosoma cruzi) [%] | Percent Effect [5] [%] | Percent Effect [6] [%] | Percent Effect (Homo sapiens) [%] | Percent Effect [7] [%] | Percent Effect [8] [%] | Percent Effect [9] [%]
1 | CCC(C)NC(=O)Nc1ccc(CN2CCOC2=O)cc1 (stereo not given) | -5.29 | -6.94 | -16.3 | -0.797 | -5.15 | 0 | 12.1 | 21 | -2.1 | -5.13 | -1.28
2 | CC1CCCN(C(=O)CCc2cccnc2)C1 (stereo not given) | 2.47 | 17.7 | 0.257 | -8.86 | -5.57 | 6.84 | 7.29 | 25.3 | 3.45 | 16.5 | -0.749
3 | Cn1cc(-c2cnc(N3CCOCC3)nc2)cc1C(=O)N1CCOCC1 | -2.41 | 13.3 | 7.42 | 1.64 | -0.984 | 2.56 | 1.32 | 23.2 | 6.38 | 14.1 | -9.55
4 | COc1c(CNCC(O)c2cccc(F)c2)c(C(C)C)nn1C (stereo not given) | 2.75 | 10.4 | -6.14 | -13.3 | -4.6 | -0.21 | 18.7 | 5.92 | 9.52 | 14.1 | -15.9
5 | O=C(Nc1cccc(CNCc2csc(Br)c2)c1)C1CC1 | -8.41 | 23.7 | -5.54 | -1.24 | 5.32 | 2.16 | 7.19 | 37.8 | 3.45 | 25.9 | -8.55
6 | CNC(=O)CC1CC2(CCN(Cc3nccs3)CC2)c2ccccc21 (stereo not given) | -3.09 | 16.2 | -8.78 | 1.43 | 3.52 | 3.75 | 11.8 | -4.56 | 7.92 | 8.54 | -7.65
7 | CC(C)(C)c1nc(CN2CCCC(Cn3cncn3)C2)cs1 (stereo not given) | -0.434 | 21.6 | -0.165 | -3.27 | 5 | -17.6 | 10.6 | 3.9 | 1.48 | 18.5 | -8.38
8 | COCCCN1CCC(NC(=O)C(C)C)CC1 | -6.61 | -2.74 | -0.488 | -2.06 | -5.16 | -2 | 6.76 | 24.5 | 0 | -1.24 | -2.64
9 | Cc1nn(C)c(C)c1C1CCCN1CCCc1nc2ccccc2o1 (stereo not given) | -7.27 | 8.11 | -11.9 | 17.9 | 5.38 | -10 | 8.47 | 13.8 | 11.3 | 23.5 | -12.9
10 | NC(=O)COc1ccc(CNCc2ccc(F)cc2F)cc1 | -2.69 | 6.94 | -4.07 | 9.21 | 3.01 | 24.7 | 8.42 | -28.4 | 9.47 | 12.8 | -5.67
11 | COc1ccc(CN(C)[C@@H]2CN(C(=O)c3cccs3)C[C@H]2O)cc1 | -3.27 | 6.76 | 10.4 | 2.59 | -6.13 | -2.09 | 10.6 | 15.6 | 5.38 | 9.09 | -9
12 | CC(NC(=O)NCCCNS(C)(=O)=O)c1ccncc1 (stereo not given) | -4.34 | 6.33 | 4.73 | 0.18 | -2.97 | -1.5 | 8.4 | -9.13 | 12.5 | 17.7 | -4.71
13 | CCOc1cc(C(=O)N2CCCC(c3cc(C(N)=O)[nH]n3)C2)ccn1 (stereo not given) | -4.21 | 10.5 | 5.83 | -2.38 | 7.94 | 0 | 5.5 | -0.364 | 3.45 | 16.1 | -0.329
14 | Cc1cc(C(=O)N2C[C@@H]3[C@@H](C2)OCC(=O)N3CC2CC2)no1 | -1.71 | -31.2 | 5.62 | 6.36 | -6.98 | -16.6 | 4.49 | 6.95 | -54.8 | -90.1 | 0.00283
15 | O=C(c1ccncc1)N1CCC(c2nc(O)cc(-c3cccnc3)n2)C1 (stereo not given) | -0.62 | 21.3 | -34.2 | -1.55 | 3.74 | 26.8 | 8.55 | 17.1 | 8.51 | 11.5 | -5.75
16 | CNc1nc(CNC(=O)Nc2ccccc2SC)cs1 | 1.51 | -2.63 | -1.33 | 0.229 | -2.07 | 3.83 | 7.69 | 10.1 | 1.47 | 4.88 | 3.33
17 | COc1ccc(-c2nccnc2C2CCN(C(C)=O)CC2)cc1 | -3.54 | 25.7 | -4.6 | -7.08 | 0.395 | -3.48 | 11.7 | 8.34 | 1.07 | 9.09 | -9.8
18 | CC(=O)N1CCN(Cn2nc(-c3ccc(F)cc3)oc2=O)CC1 | -3.09 | 23.4 | -4.67 | -7.73 | -2.25 | 0.712 | 8.11 | 15 | 9.71 | 21.9 | -10.3
19 | Cc1noc(C)c1CN1C(=O)[C@H]2CC[C@@H]1CN(Cc1cccnc1N)C2 | 0.397 | 1.39 | 15.3 | -8.6 | -8.46 | 3.53 | 23 | 31.8 | 0 | -5.13 | 3.37
20 | O=C(CN1CCCC1Cn1cccn1)NC1CCOCC1 (stereo not given) | -0.811 | 0 | -3.32 | -1.02 | 0.772 | -2.38 | 13.6 | -13.8 | 1.59 | -12.2 | -2.17
